Consider 9 compounds from PubChem BioAssay.

The nature of test [1]: resazurin metabolic signal in HepG2 cells – cell-based, resazurin fluorescence, 24 h, PK04 Diversity Set, profiling panel (AID 1172). To be noted: HepG2 viability, higher = more signal.
A short description of test [2]: budding yeast growth changes without added modifier – OD600, strain BY4716, 24 h, basal condition, primary screen (AID 1173). The conditions noted are these: S. cerevisiae BY4716 growth, OD600, 24 h; higher = more signal, called active from +8 up or from −8 down.
The nature of test [3]: viability profiling in MM1S myeloma cells – cell-based, resazurin fluorescence, basal, 24 h, PK04 Diversity Set, profiling panel (AID 1174).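 Note: MM1S multiple myeloma cell line.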 To be noted: higher = more signal, called active from +8 up or from −8 down. On the technique in general: The colour change of resazurin is a common sign of viable cells or microbes.
Test [4] has as its target Dihydroorotate dehydrogenase (quinone), mitochondrial (Plasmodium falciparum (isolate 3D7)) (UniProt Q08210). The test is described as follows: inhibition of P. falciparum DHODH – biochemical, C-terminal His tag, absorbance 600 nm, primary screen (AID 1175).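 Note: recombinant parasite enzyme with a five histidine tag at its C terminus.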 To be noted: PfDHODH enzyme, DCIP absorbance 600 nm; higher = more signal, called active from +8 up or from −8 down.

Test [5] is described as follows: inhibition of PAO1 biofilm formation – strain PAO1, LB-PBS medium, absorbance 600 nm, primary screen (AID 1176). To be noted: P. aeruginosa PAO1 growth/biofilm, A600, 12 h; higher = more signal.
Test [6] is described as follows: growth modulation of vineyard yeast isolate – strain RM11-1a, OD600, basal, 24 h, primary screen (AID 1177).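 Note: cultures grown under basal conditions with no added stressor.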 To be noted: S. cerevisiae RM11-1a growth, OD600, 24 h; higher = more signal, called active from +8 up or from −8 down.
The nature of test [7]: growth of efflux-deficient E. coli DRC39 – strain DRC39, OD650, 24 h, E. coli filamentation inducers, primary screen (AID 1178).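 Note: growth measured as culture turbidity by optical density at 650 nm.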 To be noted: E. coli DRC39 acrAB, higher = more signal, called active from +8 up or from −8 down.
A short description of test [8]: growth of efflux-deficient E. coli DRC39 – strain DRC39, OD650, 48 h, E. coli filamentation inducers, primary screen (AID 1179).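 Note: screen aims at cell division blockers that make cells filament.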 To be noted: E. coli DRC39 delta-acrAB growth, higher = more signal, called active from +8 up or from −8 down.
The nature of test [9]: viability profiling in RPMI8226 myeloma cells – cell-based, resazurin fluorescence, basal, 24 h, PK04 Diversity Set, profiling panel (AID 1180).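 Note: RPMI8826 multiple myeloma cell line at 5000 cells per well.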 The conditions noted are these: higher = more signal.
In test [10] the target is E3 ubiquitin-protein ligase XIAP (Homo sapiens) (UniProt P98170). The test is described as follows: small molecules binding XIAP protein – biophysical, small-molecule microarray, fluorescence 635 nm, primary screen (AID 1181).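 Note: score merges 667 nm emission and signal to noise over triplicate slides.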 The conditions noted are these: higher = more signal.
Chain of E3 ubiquitin-protein ligase XIAP (Homo sapiens) (P98170 whole entry, looked up, the tested form may be a part): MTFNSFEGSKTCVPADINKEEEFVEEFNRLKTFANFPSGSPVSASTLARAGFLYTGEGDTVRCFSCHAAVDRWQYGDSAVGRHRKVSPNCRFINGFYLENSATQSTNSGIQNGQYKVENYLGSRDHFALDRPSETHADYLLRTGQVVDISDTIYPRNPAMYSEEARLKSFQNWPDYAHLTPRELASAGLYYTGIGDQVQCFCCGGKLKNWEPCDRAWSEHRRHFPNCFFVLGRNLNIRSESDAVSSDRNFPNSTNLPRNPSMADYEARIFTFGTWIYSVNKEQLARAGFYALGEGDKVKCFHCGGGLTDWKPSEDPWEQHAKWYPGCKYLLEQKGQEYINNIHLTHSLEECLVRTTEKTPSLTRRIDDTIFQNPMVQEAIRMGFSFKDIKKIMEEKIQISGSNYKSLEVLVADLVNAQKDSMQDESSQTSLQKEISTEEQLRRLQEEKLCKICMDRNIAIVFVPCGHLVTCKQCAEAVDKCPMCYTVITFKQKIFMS
Test [11] concerns XIP peptide (Xip251-270) binding. The test can be described thus: XIP fragment 251-270 binding compounds – biochemical, small-molecule microarray, fluorescence 635/667 nm, 0.1 µg/mL protein, primary screen (AID 1182). The conditions noted are these: fluorescent protein binding, 635 nm, higher = more signal, called active from +8 up or from −8 down.
Another test relates to XIP peptide (Xip251-270). The test is described as follows: compounds binding XIP fragment 251-270 – biochemical, small-molecule microarray, fluorescence 635/667 nm, 0.5 µg/mL protein, primary screen (AID 1183). The conditions noted are these: fluorescence 635 nm, higher = more signal.
A short description of test [12]: blood-stage malaria parasite viability loss – strain 3D7, DAPI fluorescence, 100 nL, primary screen (AID 1184).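 Note: parasites grown inside human red blood cells in medium with human serum.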 The conditions noted are these: P. falciparum 3D7 growth, 3 d, higher = more signal.
Test [13] concerns the target Homeobox protein Hox-A13 (Mus musculus) (UniProt Q62424). The test is described as follows: disruptors of Hoxa13 oligonucleotide interaction – biochemical, fluorescence polarization, labeled oligonucleotide, primary screen (AID 1185). To be noted: Hoxa13:DNA binding, 15 min, higher = more signal, called active from +8 up or from −8 down. Background: Polarisation of emitted light reports the rotation of a fluorescent probe.

Test [14] in a line: blockers of DNA damage checkpoint Chk1 activation – imaging, HeLa, hydroxyurea, phospho-Chk1 antibody, percent positive cells, primary screen (AID 1186). To be noted: hydroxyurea-induced phospho-Chk1 immunofluorescence imaging, higher = more signal.
Test [15] can be described thus: blockers of DNA damage checkpoint Chk1 activation – imaging, HeLa, hydroxyurea, phospho-Chk1 nuclear intensity, primary screen (AID 1187). The conditions noted are these: hydroxyurea-induced phospho-Chk1 immunofluorescence imaging, higher = more signal.

Calls of active or inactive are those of the source. Unless noted, the rule behind the calls is not given here.

Chain of Dihydroorotate dehydrogenase (quinone), mitochondrial (Plasmodium falciparum (isolate 3D7)) (Q08210 whole entry, looked up): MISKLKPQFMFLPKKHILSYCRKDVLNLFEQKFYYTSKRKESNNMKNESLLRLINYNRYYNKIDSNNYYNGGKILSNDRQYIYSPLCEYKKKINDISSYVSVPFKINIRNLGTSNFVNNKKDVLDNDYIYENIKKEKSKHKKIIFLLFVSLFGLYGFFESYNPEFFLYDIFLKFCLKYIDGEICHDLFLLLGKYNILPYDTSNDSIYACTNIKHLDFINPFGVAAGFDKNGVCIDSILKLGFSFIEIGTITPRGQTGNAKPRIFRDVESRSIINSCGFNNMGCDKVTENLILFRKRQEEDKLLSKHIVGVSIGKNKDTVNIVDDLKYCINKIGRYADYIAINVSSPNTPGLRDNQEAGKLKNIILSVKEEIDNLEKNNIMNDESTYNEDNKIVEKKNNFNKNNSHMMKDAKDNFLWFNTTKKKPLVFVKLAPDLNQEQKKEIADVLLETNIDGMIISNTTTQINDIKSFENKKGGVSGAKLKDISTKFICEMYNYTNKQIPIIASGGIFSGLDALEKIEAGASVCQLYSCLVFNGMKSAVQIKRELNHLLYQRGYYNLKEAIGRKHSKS
Chain of Homeobox protein Hox-A13 (Mus musculus) (Q62424 whole entry, looked up): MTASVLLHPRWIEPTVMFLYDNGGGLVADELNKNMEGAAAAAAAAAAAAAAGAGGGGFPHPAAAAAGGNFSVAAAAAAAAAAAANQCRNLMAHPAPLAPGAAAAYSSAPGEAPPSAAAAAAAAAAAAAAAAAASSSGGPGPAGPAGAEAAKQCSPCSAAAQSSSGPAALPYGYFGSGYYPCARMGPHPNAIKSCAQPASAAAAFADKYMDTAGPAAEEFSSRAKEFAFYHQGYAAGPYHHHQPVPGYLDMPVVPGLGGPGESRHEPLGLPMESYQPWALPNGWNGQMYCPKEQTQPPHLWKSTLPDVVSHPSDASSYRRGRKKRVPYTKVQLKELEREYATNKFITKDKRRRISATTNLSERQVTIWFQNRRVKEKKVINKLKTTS

Regarding `COC(=O)C(CC#Cc1ccc2c(c1)[C@]1(C(=O)N2)[C@H](c2ccccc2OCCO)N2[C@H](c3ccccc3)[C@H](c3ccccc3)OC(=O)[C@H]2[C@@H]1C(=O)O)C(=O)OC`, the z-score in [1] was 0.622; in [2], -0.502 (inactive); in test [3], 1.39 (inactive); in test [5], 1.96 (inactive); in [6], 2.98 (inactive); in [7] it was 0.84 (inactive). Moreover, the z-score in [8] was 0.905 (inactive); in [9], -0.259; in test [12] it was 0.386; in test [13] it was -5.57 (inactive); in test [14], 0.0449 (inactive); in test [15] it was 0.426 (inactive). Besides, the composite z-score in test [4] is -5.13 (inactive); in test [10] it was 0.0533; in [11], 0.117 (inactive); with XIP peptide (Xip251-270) it was 0.791.
Regarding `COCCOC(=O)N1C(=O)[C@@]2(c3ccccc31)[C@H](c1ccc(OCCO)cc1)N1[C@H](c3ccccc3)[C@H](c3ccccc3)OC(=O)[C@H]1[C@@H]2C(=O)N1CCc2cc(OC)c(OC)cc2C1`, the z-score in [1] was -0.14; in test [2], 1.57 (inactive); in [3], 0.102 (inactive); in test [5], 1.79 (inactive); in test [6] it was 2.94 (inactive); in test [7], 0.43 (inactive). Moreover, the z-score in test [8] is 0.736 (inactive); in test [9], 0.994; in test [12] it was -2.15; in test [13], 2.01 (inactive); in test [14], 0.147 (inactive); in [15], 0.0081 (inactive). The composite z-score is -2.08 (inactive) in test [4], -0.153 in test [10], 0.933 (inactive) in test [11] and 0.919 with XIP peptide (Xip251-270).
As to `COCCOC(=O)N1C(=O)[C@@]2(c3cc(C#CC4(O)CCCCCC4)ccc31)[C@H](C(=O)Nc1nc3ccccc3s1)[C@H]1C(=O)O[C@H](c3ccccc3)[C@H](c3ccccc3)N1[C@@H]2c1ccc(OCCO)cc1`, the z-score in test [1] was -0.0451; in [2], 1.16 (inactive); in test [3], -0.584 (inactive); in test [5], 2.69 (inactive); in [6] it was 3 (inactive); in test [7], -0.451 (inactive). Further, the z-score in test [8] is -0.976 (inactive); in [9], -0.523; in [12], -1.71; in test [13], 0.447 (inactive); in [14] it was -0.086 (inactive); in test [15], -0.0454 (inactive). Moreover, the composite z-score is 0.901 (inactive) in test [4], 0.0073 in test [10], -0.148 (inactive) in test [11] and 0.712 in the test with XIP peptide (Xip251-270).
Take `COc1ccc([Si](C)(C)[C@H]2[C@H](CC(=O)N3CCC[C@H]3CO)O[C@@]3(C(=O)N(Cc4cccc(N5CCOC5=O)c4)c4ccccc43)[C@@H]2C)cc1`: the z-score in test [1] is 0.22; in [2] it was -0.338 (inactive); in test [3] it was -0.133 (inactive); in test [5] it was -0.249 (inactive); in [6], 0.177 (inactive); in test [7], 0.181 (inactive). Also, the z-score in test [8] was -0.109 (inactive); in [9], -0.699; in test [12], -1.42; in test [13], -4.71 (inactive); in [14] it was 0.835 (inactive); in test [15] it was 0.936 (inactive). The composite z-score in test [4] was -3.32 (inactive); in test [10] it was -0.0839; in test [11], 0.991 (inactive); in the test on XIP peptide (Xip251-270), 0.672.
On to `COc1ccc([C@H]2C[C@H]3C(Br)=C[C@@]2(CO)C(=O)[C@]32CO2)cc1`, for which the z-score in [1] is 0.231; in test [2] it was -4.42 (inactive); in test [3] it was -0.445 (inactive); in [5] it was 0.118 (inactive); in test [6] it was -0.121 (inactive); in test [7], -0.0919 (inactive). The z-score in [8] is -0.0065 (inactive); in test [9] it was -0.384; in test [12], 0.951; in test [13], -1.05 (inactive); in test [14], -0.0281 (inactive); in [15] it was 0.202 (inactive). Also, the composite z-score was -0.174 (inactive) in test [4], 0.0009 in test [10], -0.358 (inactive) in [11] and -0.311 in the test with XIP peptide (Xip251-270).
Consider `NCCCCCNC(=O)[C@H]1C[C@H]2C(=O)N3CCC[C@H]3C(=O)N2[C@H]1c1ccc(O)cc1`, for which the z-score was -0.0962 in test [1]; -0.0403 (inactive) in test [2]; -0.225 (inactive) in test [3]; 0.174 (inactive) in test [5]; -0.835 (inactive) in test [6]; -0.363 (inactive) in test [7]. Further, the z-score is -0.39 (inactive) in test [8]; -0.485 in test [9]; -0.0006 in test [12]; -2.09 (inactive) in test [13]; -0.15 (inactive) in test [14]; -0.265 (inactive) in test [15]. The composite z-score was -0.572 (inactive) in [4], 0.247 in test [10], 0.705 (inactive) in test [11] and 0.718 in the test with XIP peptide (Xip251-270).
As to `COC(=O)C[C@H]1O[C@@H](CCc2ccccc2)[C@@H](C)[C@@H]1[Si](C)(C)c1ccc(OC)cc1`, the z-score in test [1] was 0.294; in test [2], -0.938 (inactive); in [3], -0.229 (inactive); in test [5], -0.529 (inactive); in test [6], 0.725 (inactive); in test [7] it was -0.0089 (inactive). Further, the z-score in test [8] is -1.12 (inactive); in test [9], -0.206; in [12], -1.63; in test [13] it was -4.56 (inactive); in test [14] it was 0.0465 (inactive); in test [15], 0.33 (inactive). Also, the composite z-score was 0.656 (inactive) in test [4], 0.152 in test [10], -0.633 (inactive) in test [11] and -0.919 with XIP peptide (Xip251-270).
For the compound `CN1C(=O)C2C=CC(C(O)c3ccccc3)N(N3CCCCC3)C2C1=O` (centres undefined), the z-score in [1] was -0.894; in test [2], 0.429 (inactive); in [3], -0.983 (inactive); in test [5], 0.462 (inactive); in test [6] it was -0.023 (inactive); in test [7], -1.32 (inactive). The z-score in test [8] was -1.4 (inactive); in test [9], -1.56; in [12] it was -0.261; in test [13], -5.01 (inactive); in test [14] it was 0.246 (inactive); in [15], -0.455 (inactive). Also, the composite z-score was 0.0669 (inactive) in test [4], 0.263 in test [10], 0.344 (inactive) in test [11] and 0.797 in the test on XIP peptide (Xip251-270).
In the case of `NC(=O)[C@@]1(Cc2ccccc2)N=C(c2ccc(OCCCO)cc2)O[C@H]1c1ccccc1`, the z-score is -0.815 in test [1]; -1.05 (inactive) in test [2]; 0.597 (inactive) in test [3]; 0.466 (inactive) in test [5]; -0.541 (inactive) in [6]; 1.54 (inactive) in test [7]. Further, the z-score in test [8] is 0.915 (inactive); in test [9], -0.0693; in [12] it was -0.689; in test [13] it was -5.07 (inactive); in test [14], -0.18 (inactive); in test [15], 0.135 (inactive). The composite z-score in test [4] is 0.842 (inactive); in test [10], 0.225; in [11], 1.08 (inactive); in the test on XIP peptide (Xip251-270), -0.41.
